Screening data as filed in PubChem.
Many of the other results were omitted from the sample, so hits are more common in it than they were.
Pf Dd2 inh: Plasmodium falciparum Dd2 growth inhibition | P. falciparum Dd2 growth, SYBR Green, 72 h | Potency, µM (doses to about 28.9 µM), inactives show at the top dose activity, negative = inhibition, usual class: inhibitors | 120,000 tested, 4.3% active | AID 1347417; active = well fitted inhibition curve with a large enough effect;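 note: plate controls were DMSO vehicle for no effect and reference drug for full effect; nearly all actives have a fitted effect of over 65% in size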
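Infected erythrocytes (Dd2, 0.3% parasitemia, 2.5% hematocrit final) are added to compound in RPMI-1640/Albumax II medium, grown 72 h at 37C in low oxygen, then lysed with saponin/Triton-X containing SYBR Green and read by fluorescence.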
Starred values were filed as active, the others as inactive; i = inactive; ! = not confirmed by another sample; [ ] = remark or other dose. Potency is the fitted concentration of half-maximal effect.

SMILES | Pf Dd2 inh
CC1Cc2cc(S(=O)(=O)NCc3ccccc3)ccc2N1C(=O)C1CCC1 (configuration not stated) | 3.5µM*
COc1ccccc1N1CCN(C(=O)CSc2nc(-c3ccc(C(C)C)cc3)no2)CC1 | 0.35µM*
Cc1ccc(C)c(NC(=O)CN2CCCN(Cc3cccc(Cl)c3)S2(=O)=O)c1 | i
COC(=O)c1cccc(C(=O)N2CCC(Cc3nc(-c4cnccn4)no3)CC2)c1 | i
Cc1ccc(NC(=O)c2cc(S(=O)(=O)NC3CCCCCC3)ccc2F)cc1F | 4.5µM*
Cc1ccccc1-c1cc(O)c2c(c1)CN(C(=O)C1CCNCC1)CCO2 | -25%
O=C(COc1ccccc1Cl)Nc1ccc2nc(SCC(=O)N3CCOCC3)sc2c1 | -4%
O=C(Cc1cccc(F)c1)N1CCC(c2nc(C3CCOCC3)no2)C1 (configuration not stated) | 6%
O=C(c1ccc(Cl)nc1)N1CCc2nc(-c3ccc(Cl)cc3)nc(-c3ccccc3)c2C1 | -24%
CN1CCC(N2CCN(S(=O)(=O)c3ccccc3C(F)(F)F)CC2)C1=O (configuration not stated) | -15%
CCn1cc(C(=O)NCCc2ccc(OC)c(OC)c2)c(=O)c2cc(S(=O)(=O)N3CCCCCC3)ccc21 | -12%
Cc1ccccc1NS(=O)(=O)c1ccc2[nH]cc(C(=O)NCCc3ccccc3)c(=O)c2c1 | 11µM*
CCOCCCN1C(=O)c2[nH]nc(-c3ccccc3O)c2C1c1ccc(CC)cc1 (configuration not stated) | 11µM*
Cc1onc(C(=O)NCc2ccc3[nH]c(-c4ccc(F)cc4)c(C)c3c2)c1CO | -19%
COc1ccc(CCNS(=O)(=O)c2ccc(N3CCCCS3(=O)=O)cc2)cc1OC | i
CCC(C)NC(=O)N1CC(Oc2cccc(-c3nc(C)no3)c2)C1 (configuration not stated) | 37%[5.79 µM]
CC[C@H]1CN(Cc2ccc(OC)cc2O)CC[C@H]1CC(=O)N1CCOCC1 | 7.9µM*
Cn1nc(C2CCCN(C(=O)c3ccncc3)C2)n(Cc2ccccc2)c1=O (configuration not stated) | 6%
COCC(=O)NC1CCC12CCN(C(=O)NCc1ccccc1)CC2 (configuration not stated) | -12%
Cc1ccc(C(=O)N2CCC(n3cc(-c4nc(-c5ccccc5)no4)nn3)C2)cc1C (configuration not stated) | -10%
Cn1c(SCc2ccc(Br)cc2)nc2c([nH]c3ccccc32)c1=O | 3%
COc1cccc(NC(=O)c2ccc(-c3nnc4ccc(NC(=O)C5CCC5)cn34)cc2)c1 | 0.28µM*
CC(=O)NCCC(=O)N1Cc2ccccc2CC2(CCCN2CCc2ccc(C)cc2)C1 (configuration not stated) | 8.9µM*
CC1=C[C@@H](CO)[C@H](C(C)C)C[C@H]1Cc1nnc(Cc2c[nH]c3ccccc23)o1 | i
CC(C)(C)c1ccc(C(=O)N2CCN(CCc3ccccn3)CC2)cc1 | 17%
SMILES | Pf Dd2 inh
CCOC(=O)N1CCC(NC(=O)c2cnn(-c3ccc(C)cc3)c2C2CCN(C(=O)OC(C)(C)C)CC2)CC1 | 11µM*
COc1ccc2c(Sc3ccccc3)c(C(=O)NCCCN3CCCCC3)[nH]c2c1 | 11µM*
COC(=O)c1ccc2nc(C[C@@H]3C[C@@H](C(C)C)[C@H](CNC4CCOCC4)C=C3C)[nH]c2c1 | -20%
COc1ccc(CN2Cc3cc(NC(=O)Cc4ccc(F)cc4)ccc3OC(C)C2=O)cc1 (configuration not stated) | -22%
COc1ccc(NC(=O)NC[C@H]2C[C@@H]3CCN2C[C@@H]3CN2CCN(c3ccccc3OC)CC2)cc1 | i
c1cc(Cn2ccc3c(N4CCOCC4)nc(-c4cncnc4)cc32)ccn1 | 1%[44.1 µM]
Cc1noc(C)c1S(=O)(=O)NCCc1noc(-c2cccnc2)n1 | -4%
CCOC(=O)C1CCCN(c2c(C(=O)c3ccc(C)cc3)cnc3ccc(OCC)cc23)C1 (configuration not stated) | 11µM*
Cn1c2c(c3ccccc31)CN(C(=O)Nc1ccccc1F)CC2 | 11µM*
Cc1c(NC(=O)c2cc(=O)c3cc(Cl)ccc3o2)c(=O)n(-c2ccccc2)n1C | i
CCc1nc2c(c(-c3ccc(OC)cc3)n1)CN([S+](=O)([O-])c1cccc(C(F)(F)F)c1)CC2 | -8%
COc1ccccc1-c1ccc(CN2CCCC(c3nc4ccc(F)cc4c(=O)[nH]3)C2)cc1 (configuration not stated) | 8.9µM*!
Cc1oc(-c2ccccc2Cl)nc1CSc1nncn2c1cc1occc12 | -23%
CCC1c2nccn2CCCN1C(=O)C1CCOCC1 (configuration not stated) | -4%
CCOC(=O)c1c(NC(=O)c2cc3ccccc3c(=O)o2)sc2c1CCCC2 | 29%
Cc1ccc(-c2cc(NC(=O)c3cccc(C)c3)on2)cc1 | 8%
COCCNC(=O)C1(C)CN(C)Cc2ccc(Nc3cccc(OC)c3)nc21 (configuration not stated) | i
CCN(CC)C(=O)c1sc2c(c1C)c(=O)n(-c1ccc(OC)cc1OC)c(=O)n2CC(=O)Nc1ccccc1 | -24%
O=C1NCC2(CCN([S+](=O)([O-])c3cccc(C(F)(F)F)c3)CC2)Oc2ccccc21 | i
Cc1cc(C)cc(NC(=O)CCCn2nc(C)c3c(C)n(-c4ccccc4)nc3c2=O)c1 | 25%
CC(C)(C)c1cc(C(=O)NCc2cccnc2)nn2cccc12 | -12%
COc1cc2c(cc1OC)C(C[C@H]1CN(C(=O)c3ccco3)CC[C@H]1CC(=O)O)=NCC2 | -11%
CCCN(CCC)C(=O)CSc1nc2ccccc2c(=O)n1Cc1ccco1 | 11µM*
CCOc1cccc(-c2nc(C(=O)NCC3CCCO3)cs2)c1 (configuration not stated) | i
O=C(C1CC1)N1CCc2nc(-c3ccccc3)nc(-c3ccc(Cl)cc3)c2C1 | i
SMILES | Pf Dd2 inh
Cc1ccc(S(=O)(=O)Cc2nc(-c3ccc(C(=O)NCCCOC(C)C)cc3)oc2C)cc1 | i
Cc1ccc(Cl)cc1N1CCN(c2ncnc3onc(-c4ccc(F)cc4)c23)CC1 | -12%
COC(=O)CNC(=O)N1CC2CC(C1)[C@H]1CCCC(=O)N1C2 (some centres not stated) | -5%
CN1CCC(N2CC[C@@H]3[C@H]2C(=O)NC[C@H](CCC(=O)N2CCN(C)CC2)N3C)CC1 | i
O=C(OCc1ccccc1)N1CCCC2(C1)C(=NC1CCCC1)NC(=O)N2c1cc(F)cc(F)c1 (configuration not stated) | -28%
CCc1ccccc1NC(=O)CSc1nnc(-c2nonc2NC(C)=O)n1C | 3%
COc1cccc(-c2n[nH]c3c2C(c2ccccn2)N(C)C3=O)c1 (configuration not stated) | 5%
CCCC(=O)N1CCC2(CC1)SCC(=O)N2c1ccc(F)cc1 | -17%
O=C1CCCCC(Cc2ccccc2)(C(=O)NCc2cccc(F)c2)N1 (configuration not stated) | 0%
COc1ccc(-c2cc3c(=O)n(CCNC(=O)c4ccc(C#N)cc4)ccn3n2)cc1 | i
O=C(c1n[nH]c(=O)c2ccccc12)N1CC(CO)C2(CCNCC2)C1 (configuration not stated) | 16%
COc1ccc(OC)c(NC(=O)Cn2c(N3CCc4ccccc4C3)nc(C)cc2=O)c1 | i
C=Cc1cccc(-c2nccn2-c2cccc(CN)c2)c1 | -28%
COCCN1C(=O)c2ccccc2C(C(=O)Nc2nc(C)c(C)s2)C12CCCCC2 (configuration not stated) | 3.5µM*
CCCCCCC1CCC(C(=O)NC(C(=O)O)C(C)C)CC1 (configuration not stated) | 10%
CCC(Sc1nc2c(sc3ccccc32)c(=O)n1CCc1ccc(OC)c(OC)c1)C(=O)N(CC)CC (configuration not stated) | 4µM*
COc1ccc(Cl)cc1-c1ccc2c(c1)C(=O)N1CC[C@H](NC(=O)NC(C)C)[C@H]1C(=O)N2 | -23%
COc1ccc(-c2cc(N3CCCN(C(=O)c4cccc5[nH]ccc45)CC3)n[nH]2)cc1 | -7%
O=C(c1cncs1)N1CCn2nc(C(O)Cc3ccccc3)cc2C1 (configuration not stated) | 7%
Cc1ccc(C2c3c(-c4ccccc4O)n[nH]c3C(=O)N2CCc2ccccc2)cc1 (configuration not stated) | 10µM*
COc1ccc(CN2C[C@@H](CO)[C@H](c3nc(C)no3)C2)cc1OC | 10%
CCOC(=O)c1ccc(N2C(=O)c3n[nH]c(-c4cccs4)c3C2c2ccc(Cl)cc2Cl)cc1 (configuration not stated) | -4%
